Screening data: PubChem BioAssay, Broad Institute
CFTR F508del cor: correctors of CFTR F508del function in bronchial epithelial cells; 350,000 compounds, 0.36% hits; CFBE cells, YFP halide quenching; stimulated with forskolin plus potentiator P3; % fluorescence drop versus neutral controls; activity (quench increase), % at 7.58 µM;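 active means mean added fluorescence quench of at least 8% versus neutral control, with both replicates also reaching 8%; inconclusive means only one of the mean or replicate conditions met; inactive means mean below 8% and not both replicates reaching 8%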;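 further: cells transiently co-express mutant CFTR-F508del with the halide-sensitive YFP; corrector assay measuring rescue of mutant channel to the surface after 24 h compound exposure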
EWS-Fli inh: EWS/Fli transcriptional activity inhibition; A673 NR0B1-luciferase reporter, viability-normalised; inhibition, % at 12.6 µM; 350,000 compounds, 0.67% hits; AID 651661;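 active means mean inhibition of at least 50% after viability correction, with every replicate also passing that limit; inconclusive means mean reaches 50% but only one of two replicates passes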;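 further: firefly luciferase signal divided by Alamar Blue viability fluorescence both relative to DMSO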
Env fusion inh: HIV envelope-mediated fusion inhibition | HeLa-JRFL Env/CEM21 cell fusion, luciferase | AID 651610 | 360,000 compounds, 1.1% hits | inhibition, % at 12.3 µM;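 active means mean replicate inhibition score of at least 50 and every replicate individually at or above 50; inconclusive means only one of the two criteria met; inactive means mean below 50 and not all replicates reaching 50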
INS-1E GSIS act: GLuc luminescence reporter in INS-1E cells, primary screen for activators of glucose-dependent secretion of insulin | INS-1E GLuc reporter insulin secretion, 2-3 h | 370,000 compounds, 0.61% hits | activation, % at 16.6 µM;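 active means lowest replicate activation of at least 40%, so every replicate reaches that level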
PAX8 reporter: lowers PAX8-driven luciferase in RMG-I cells; 360,000 compounds, 1.2% hits; inhibition, % at 12.6 µM; AID 652154; RMG-I TPO-luciferase reporter, SteadyGlo, 24 h;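 active means mean replicate inhibition at least 60% with every replicate also reaching 60%; inconclusive means only one of the two criteria is met; inactive means mean below 60% and not all replicates reaching 60%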;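 further: luciferase light reporting Pax8 driven TPO promoter activity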
PGC1a acetyl inh: PGC1a acetylation modulation, inhibitor mode | U2OS PGC1a acetylation, AlphaScreen anti-acetyl-lysine; with virally co-expressed GCN5 acetyltransferase | inhibition, % at 15.6 µM | 350,000 compounds, 0.17% hits;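 active means every replicate shows inhibition of at least 40%; inconclusive means mean inhibition at least 40% but some replicate below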
Large screens that a line does not name were inactive; ! = a repeat was not active; [ ] = remark or other dose. Only some compounds are listed: those with a hit (about 2.7% of all), similar ones and a draw of the others.

COc1ccc(S(=O)(=O)Nc2ccc3c(c2)n(C)c(=O)n3C)cc1OC	none (no result: EWS-Fli inh)
CO[C@H]1CN(C)C(=O)c2cc(NS(=O)(=O)CC(F)(F)F)ccc2OC[C@@H](C)N(Cc2ccccn2)C[C@@H]1C	none (no result: Env fusion inh)
Cc1noc(C)c1NC(=O)N(C)C[C@H]1Oc2c(NC(=O)Nc3cccc4ccccc34)cccc2C(=O)N([C@H](C)CO)C[C@H]1C	none (no result: Env fusion inh, PAX8 reporter)
Cc1nn(C2CCS(=O)(=O)C2)c(Cl)c1/C=C/C(=O)OCC(=O)c1cc(C)n(-c2ccc(F)cc2)c1C (configuration not stated)	Env fusion inh 55.0
COc1ccc(CN(C)C[C@H]2OCCCC[C@H](C)Oc3ccc(NC(=O)Nc4cccc5ccccc45)cc3C(=O)N([C@H](C)CO)C[C@H]2C)cc1	EWS-Fli inh 70
O=C(Nc1ccccc1F)N[C@@H]1C=C[C@H](CC(=O)N2CCCCC2)O[C@H]1CO	none
C[C@@H]1CCCCO[C@@H](CN(C)Cc2ccccc2)[C@@H](C)CN([C@@H](C)CO)C(=O)c2cc(NC(=O)Nc3ccc(C(F)(F)F)cc3)ccc2O1	none
C[C@@H]1CN([C@@H](C)CO)C(=O)c2cc(NC(=O)Nc3ccc(F)cc3)ccc2O[C@@H]1CN(C)Cc1ccc(Oc2ccccc2)cc1	PAX8 reporter 75
CCC(=O)N1C[C@@H](C)[C@@H](OC)CN(C)C(=O)c2cc(NC(=O)c3cc(C)on3)ccc2OC[C@@H]1C	none (no result: Env fusion inh, PAX8 reporter)
O=C1C(Cl)=C(Nc2ccc3cn[nH]c3c2)C(=O)c2ccccc21	PAX8 reporter 81, PGC1a acetyl inh 55
O=C1O[C@H](c2ccccc2)[C@H](c2ccccc2)N2[C@H]1[C@@H](C(=O)N1CCCCCCC1)[C@]1(C(=O)Nc3ccccc31)[C@H]2c1ccccc1OCCO	Env fusion inh 59[16.7 µM], PAX8 reporter 79 (no result: INS-1E GSIS act)
C/C=C/c1ccc(OCCN2C(=O)NC(C)(C)C2=O)c(OC)c1	INS-1E GSIS act 44 (no result: CFTR F508del cor, EWS-Fli inh, Env fusion inh, PAX8 reporter)
COc1ccc(CN2CC3(C2)CN(C(=O)CN(C)C)[C@H](CO)c2[nH]c4cc(OC)ccc4c23)cc1	none (no result: PAX8 reporter, PGC1a acetyl inh)
C[C@H]1CN([C@@H](C)CO)C(=O)c2cc(NS(=O)(=O)c3ccc(Cl)cc3)ccc2O[C@H]1CN(C)CC1CCCCC1	none (no result: PGC1a acetyl inh)
Cc1sc2ncnc(N3CCC(C(=O)N(C)CC(=O)Nc4ccccc4Cl)CC3)c2c1C	none (no result: EWS-Fli inh, PGC1a acetyl inh)
O=C(C[C@@H]1C[C@@H]2c3cc(NC(=O)C4CCC4)ccc3O[C@@H]2[C@@H](CO)O1)NCc1ccc(-c2ccccc2)cc1	PAX8 reporter 70, PGC1a acetyl inh 80
COc1ccc2[nH]c3c(NCCCN4CCCC4=O)ncnc3c2c1	INS-1E GSIS act 48 (no result: CFTR F508del cor, EWS-Fli inh, PAX8 reporter)
C[C@H](CO)N1C[C@H](C)[C@@H](CN(C)Cc2ccncc2)Oc2cc(C3=CCCCC3)ccc2S1(=O)=O	Env fusion inh 64.0[16.7 µM] (no result: PAX8 reporter)
CS(=O)(=O)Nc1ccc2c(c1)[C@H]1C[C@@H](CC(=O)NCc3ccc(-c4ccccc4)cc3)O[C@@H](CO)[C@H]1O2	none (no result: Env fusion inh)
O=C(c1cccc(C(F)(F)F)c1)N1CCc2c([nH]c3ccccc23)C1C(F)(F)F (configuration not stated)	Env fusion inh 86 (no result: PGC1a acetyl inh)
Cc1ccc(NC(=O)C(C)OC(=O)CCNS(=O)(=O)c2ccc(C)cc2)cc1 (configuration not stated)	PAX8 reporter 70 (no result: Env fusion inh, PGC1a acetyl inh)
CC(C)(C)OC(=O)CC(S(=O)(=O)c1ccccc1)S(=O)(=O)c1ccccc1	PAX8 reporter 85.9 (no result: INS-1E GSIS act)
CCOC(=O)[C@]12CCC=C1N(Cc1ccc(Cl)cc1Cl)C(=O)[C@H](CC(=O)N1CCN(C(=O)c3ccco3)CC1)C2	PAX8 reporter 78.9 (no result: INS-1E GSIS act, PGC1a acetyl inh)
Cc1ccc(NC(=O)c2ccc(Cl)c(S(=O)(=O)Nc3c(C)n(C)n(-c4ccccc4)c3=O)c2)cc1Cl	CFTR F508del cor 12.1 (no result: PAX8 reporter, PGC1a acetyl inh)
C[C@H](CO)N1C[C@H](C)[C@H](CN(C)Cc2ccc(Cl)c(Cl)c2)Oc2c(NS(=O)(=O)c3ccc(Cl)cc3)cccc2C1=O	Env fusion inh 91[16.7 µM], PAX8 reporter 83 (no result: INS-1E GSIS act)
C[C@H]1CN([C@@H](C)CO)C(=O)c2c(c3ccccc3n2C)-c2ccccc2CO[C@@H]1CN(C)C(=O)Nc1cccc(Cl)c1Cl	none (no result: Env fusion inh, PGC1a acetyl inh)
CC(C)CCN(C(=O)c1csnn1)C(C(=O)NC1CCCC1)c1ccc(F)cc1 (configuration not stated)	Env fusion inh 76 (no result: PGC1a acetyl inh)
CCOc1ccc(S(=O)(=O)Nc2ccccc2C(=O)N(C)C2CCN(C)CC2)cc1	none (no result: Env fusion inh)
N=c1n(CC(=O)c2ccc(Br)s2)c2ccccc2n1Cc1ccccc1	EWS-Fli inh 60
COC(=O)c1cc2c(c3c4cc(OC)ccc4n(S(=O)(=O)c4ccccc4)c13)C(=O)N(C)C2	Env fusion inh 65 (no result: INS-1E GSIS act, PGC1a acetyl inh)
CCc1nnc(NC(=O)CSc2ccc(-c3nc4ccccc4[nH]3)cn2)s1	none (no result: CFTR F508del cor, EWS-Fli inh, Env fusion inh, INS-1E GSIS act, PAX8 reporter)
C[C@@H]1CN([C@@H](C)CO)C(=O)Cc2cc(NC(=O)Nc3ccccc3)ccc2O[C@@H]1CN(C)C(=O)Nc1ccc(C(F)(F)F)cc1	none
Cc1cc(C)nc(SCc2ccc(C(=O)N/N=C/c3cccc(O)c3O)cc2)n1	PAX8 reporter 68 (no result: CFTR F508del cor, EWS-Fli inh, PGC1a acetyl inh)
